# From PubChem BioAssay (NCATS)
# Several values for one entry are separate records, joined by “and”; a condition that tells them apart may be missing. Equal values may be shown once. Inconclusive results are not listed. Where a call stands in place of a potency, no number is given. More than one record can exist for a structure, and the calls need not agree. Activity calls are given as the source filed them. Unless noted, calls follow the shape of the full dose curve.
# How the values were obtained:
# [1] = Primary qHTS for Huh7 cytotoxicity: counterscreen for inhibitors of MERS-S pseudotyped particle cell entry (AID 1479147); details: outcome: dose series up to 57.1 µM unless noted
# [2] = Primary qHTS for inhibitors of MERS-S pseudo-typed particle cell entry (AID 1479149); details: outcome: dose series up to 57.1 µM unless noted; also: nearly all actives have a fitted effect of over 60% in size
# [3] = Primary qHTS for Vero E6 cytotoxicity: counterscreen for inhibitors of SARS-S pseudo-typed particle cell entry (AID 1479150); details: outcome: dose series up to 57.1 µM unless noted
# [4] = Cytotoxicity counterscreen for inhibitors of SARS-CoV-2 cell entry (AID 1645845); details: outcome: dose series up to 57.1 µM unless noted; also: nearly all actives have a fitted effect of over 50% in size
# How it was run: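 ATP-content luminescence (ATPLite 1step, 15 min RT) read after 48 h compound exposure of Expi293F cells stably expressing human ACE2; normalized to cells-only wells and media-only wells.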
# [5] = biological target: Glutathione peroxidase 1 (Homo sapiens) (UniProt P07203); assay: Primary qHTS Assay for Inhibitors of Recombinant Selenoprotein Glutathione Peroxidase 1 (GPX1) (AID 1845191; active = well fitted curve in the direction sought with a large enough effect; an effect the other way counts as inactive or inconclusive; also: nearly all actives have a fitted effect of over 65% in size)
# How it was run: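 NADPH consumption tracked by fluorescence at 340/450 nm between t=0 and t=15 min, room temperature. Final mix: 10 nM GPX1, 100 nM glutathione reductase, 1 mM GSH, 0.5 mM NADPH, 0.5 mM cumene hydroperoxide, 0.01% BSA; 30 min compound–enzyme preincubation.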
# [6] = biological target: Phospholipid hydroperoxide glutathione peroxidase GPX4 (Homo sapiens) (UniProt P36969); assay: Primary qHTS Assay for Inhibitors of Recombinant Selenoprotein Glutathione Peroxidase 4 (GPX4) (AID 1845192; active = well fitted curve in the direction sought with a large enough effect; an effect the other way counts as inactive or inconclusive; also: nearly all actives have a fitted effect of over 65% in size)
# How it was run: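 NADPH consumption followed by fluorescence at 340/450 nm, t=0 and after 15 min at room temperature. Reaction started with cumene hydroperoxide (0.5 mM final) after 30 min compound–GPX4 preincubation; final 200 nM GPX4, 100 nM GR, 1 mM GSH, 0.5 mM NADPH.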
# [7] = Cell Viability - LYMP2-007 (AID 979; active = well fitted curve in the direction sought with a large enough effect; an effect the other way counts as inactive or inconclusive;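 also: potency is read from the fitted curve at half-maximal effect; cells exposed to compound for 24 h before reading; nearly all actives have a fitted effect of over 60% in size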)
# How it was run: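 Measured via luciferase-based ATP quantitation: lymphoblastoid cells, 24 hr compound exposure at 37 C, AC50 from Hill fits.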
# [8] = biological target: Estrogen receptor (Homo sapiens) (UniProt P03372); assay: qHTS assay for small molecule antagonists of estrogen receptor alpha signaling (AID 588513; active = well fitted curve in the direction sought with a large enough effect in the signal ratio, with a control signal flat, not every such curve was filed as active; the % refers to the signal ratio)
# How it was run: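 Cells were plated at 5000/well and incubated 4 h at 37 C. Compounds were added as 1:2 dilution series, duplicates. 17-beta-estradiol (0.5nM final) was added for 18 h before CCF4 detection.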
# [9] = biological target: Glucocorticoid receptor (Homo sapiens) (UniProt P04150); assay: qHTS assay for small molecule agonists of glucocorticoid receptor signaling (AID 588532; active = well fitted curve in the direction sought with a large enough effect in the signal ratio, with a control signal flat; the % refers to the signal ratio); details: HeLa MMTV-bla, beta-lactamase ratio, agonist, 18 h; stronger effect = higher value; percent of dexamethasone control, DMSO zero
# How it was run: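 Quantitative HTS using CellSensor MMTV-bla HeLa cells in charcoal/dextran-treated serum; compounds tested up to 92 uM. After 18 h at 37 C, CCF4 dye reported reporter induction.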
# [10] = biological target: Peroxisome proliferator-activated receptor gamma (Homo sapiens) (UniProt P37231); assay: qHTS assay for small molecule antagonists of peroxisome proliferator-activated receptor gamma signaling (AID 588537; active = well fitted inhibition curve with a large enough effect in the signal ratio, with a control signal flat, not every such curve was filed as active; the % refers to the signal ratio;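 also: reporter cells co-stimulated with 50 nM rosiglitazone agonist during compound treatment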)
# How it was run: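 Cell-based beta-lactamase assay; GW9662 served as the antagonist control. Stimulation used rosiglitazone, final 50 nM, 16 h, 37 C.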
# [11] = biological target: Thyroid hormone receptor beta (Homo sapiens) (UniProt P10828); assay: qHTS assay for small molecule antagonists of thyroid hormone receptor beta signaling (AID 588547; active = well fitted inhibition curve with a large enough effect in the signal ratio, with a control signal flat, not every such curve was filed as active; the % refers to the signal ratio;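 also: cells stimulated with 0.4 nM T3 agonist during compound exposure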); details: TR-UAS-bla HEK293, beta-lactamase ratio, antagonist mode, 18 h
# How it was run: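 Inhibition of T3-driven (0.4nM final) beta-lactamase reporter activity was measured over 0.59 nM to 92 uM compound after 18 h at 37 C. The cells were GripTite HEK293 TR-UAS-bla in charcoal/dextran-stripped serum, with CCF4 ratio read-out and IC50 from Hill fits.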
# [12] = qHTS assay for small molecule agonists of the antioxidant response element (ARE) signaling pathway (AID 651741; active = well fitted activation curve with a large enough effect in the signal ratio; the % refers to the signal ratio; also: potency is read from the fitted curve at half-maximal effect)
# How it was run: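 Agonist activity is measured as ARE-driven beta-lactamase expression in a stable HepG2 reporter line, using 16 h compound treatment at 37 C and a FRET substrate fluorescence readout after 2 h.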
# [13] = qHTS assay for small molecule agonists of the antioxidant response element (ARE) signaling pathway measured by Nrf2-dependant transcriptional activity (AID 720636; active = well fitted curve in the direction sought with a large enough effect in the repeat runs; an effect the other way counts as inactive or inconclusive;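 also: HepG2 cells with an ARE-driven luciferase reporter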)
# How it was run: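 Reporter gene assay, HepG2 ARE-luc: 16 hr compound, 37 C, 5% CO2; read-out luciferase luminescence.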
# [14] = Primary qHTS to identify inhibitors of SARS-CoV-2 cell entry (AID 1645846); details: SARS-CoV-2 pseudovirus cell entry assay, luminescence; activity change, negative = inhibition: at 57.1 µM (top of the series) unless noted; also: nearly all actives have a fitted effect of over 45% in size; also: potency is read from the fitted curve at half-maximal effect
# How it was run: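 Data are normalized to wells receiving SARS-CoV-2-S pseudoparticles and those given bald particles. Entry signal was luciferase luminescence in stable hACE2 Expi293F cells, 48 hr post-infection, after 1 hr compound pretreatment.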
# [15] = KB-8-5-11 P-gp reporter qHTS against the NCATS DSHEA and TCM libraries (AID 1919977; active = well fitted curve in the direction sought with a large enough effect; an effect the other way counts as inactive or inconclusive)
# How it was run: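 Cells were seeded, allowed ~4 h to attach, dosed by pin tool (substance titrations), incubated ~72 h at 37C, then lysed with CellTiter-Glo for 30 min at room temperature before luminescence reading.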
# [16] = Confirmatory qHTS for VERO E6 Cytotoxicity Assay: Counterscreen for SARS-CoV-2 CPE Assay (AID 1508605); also: nearly all actives have a fitted effect of over 60% in size
# [17] = Confirmatory qHTS to identify inhibitors of SARS-CoV-2 cell entry (AID 1645844); also: potency is read from the fitted curve at half-maximal effect; nearly all actives have a fitted effect of over 45% in size
# How it was run: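 Luminescence entry read-out after 48 h: spike-pseudotyped MLV particles (Wuhan-Hu-1, 19-aa C-terminal truncation) added to compound-pretreated (1 h) HEK293-ACE2 cells; Data were normalised to bald PP and spike PP wells.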
# [18] = qHTS Assay for Identifying Gametocytocidal Compounds (AID 743244; active = well fitted curve in the direction sought with a large enough effect; an effect the other way counts as inactive or inconclusive; also: potency is read from the fitted curve at half-maximal effect); details: P. falciparum 3D7 stage III-V gametocytes, alamarBlue, 72 h
# How it was run: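 3D7 gametocytes, stages III–V, 20,000/well; cpd 72 h, 37 °C/5% CO2; + alamarBlue 24 h; fluor. Ex 525/Em 598.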
# [19] = biological target: Alpha-galactosidase (Coffea arabica) (UniProt Q42656); assay: Counterscreen for Glucocerebrosidase Inhibitors: qHTS Assay for Coffee Bean alpha-Galactosidase at pH 5.9 (AID 998; active = well fitted curve in the direction sought with a large enough effect; an effect the other way counts as inactive or inconclusive)
# How it was run: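 Fluorogenic 4-MU substrate hydrolysis, 80 uM substrate and 2 nM coffee bean alpha-galactosidase, pH 5.9 citrate buffer, 20 min at room temperature, then NaOH/glycine stop. Titration 0.7 nM–77 uM, normalized to no-enzyme and enzyme controls, AC50 via Hill equation.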
# [20] = Validation screen for inhibitors of Lassa infection (AID 463096)
# [21] = Confirmatory qHTS for activators (rescue) of SARS-CoV-2 Cytopathic Effect (CPE) (AID 1508606); also: potency is read from the fitted curve at half-maximal effect; nearly all actives have a fitted effect of over 70% in size
# [22] = biological target: Cytochrome P450 2C9 (Homo sapiens) (UniProt P11712); assay: qHTS Assay for Inhibitors and Substrates of Cytochrome P450 2C9 (AID 883; active = well fitted curve in the direction sought with a large enough effect; an effect the other way counts as inactive or inconclusive; also: nearly all actives have a fitted effect of over 60% in size)
# How it was run: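 Inhibition of CYP2C9 is scored as loss of luminescence, with 57uM sulphaphenazole defining 100% inhibition. Substrate Luciferin-H is used at 100uM, equal to its KM; enzyme at 10nM in 25mM KPO4, 60 min at 37C with NADPH regeneration.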
# [23] = biological target: Cytochrome P450 2C19 (Homo sapiens) (UniProt P33261); assay: qHTS Assay for Inhibitors and Substrates of Cytochrome P450 2C19 (AID 899; active = well fitted curve in the direction sought with a large enough effect; an effect the other way counts as inactive or inconclusive; also: nearly all actives have a fitted effect of over 60% in size)
# How it was run: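 5nM enzyme + 10uM Luciferin-H EGE (=KM), 50mM KPO4; cpd pin-transferred, 10 min 37C; NADPH regen, 60 min 37C; stopped w/ luciferin detection reagent, 20 min; luminescence. Normalized to 57uM ketoconazole (AC100).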
# Sequence of Phospholipid hydroperoxide glutathione peroxidase GPX4 (Homo sapiens) (P36969 whole entry, looked up): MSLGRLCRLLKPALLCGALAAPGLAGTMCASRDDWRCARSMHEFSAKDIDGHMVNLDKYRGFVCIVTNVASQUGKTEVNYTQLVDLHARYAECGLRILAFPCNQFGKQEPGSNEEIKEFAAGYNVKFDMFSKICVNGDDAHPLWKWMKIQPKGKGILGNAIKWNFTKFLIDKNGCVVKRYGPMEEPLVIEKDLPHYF
# Sequence of Estrogen receptor (Homo sapiens) (P03372 whole entry, looked up): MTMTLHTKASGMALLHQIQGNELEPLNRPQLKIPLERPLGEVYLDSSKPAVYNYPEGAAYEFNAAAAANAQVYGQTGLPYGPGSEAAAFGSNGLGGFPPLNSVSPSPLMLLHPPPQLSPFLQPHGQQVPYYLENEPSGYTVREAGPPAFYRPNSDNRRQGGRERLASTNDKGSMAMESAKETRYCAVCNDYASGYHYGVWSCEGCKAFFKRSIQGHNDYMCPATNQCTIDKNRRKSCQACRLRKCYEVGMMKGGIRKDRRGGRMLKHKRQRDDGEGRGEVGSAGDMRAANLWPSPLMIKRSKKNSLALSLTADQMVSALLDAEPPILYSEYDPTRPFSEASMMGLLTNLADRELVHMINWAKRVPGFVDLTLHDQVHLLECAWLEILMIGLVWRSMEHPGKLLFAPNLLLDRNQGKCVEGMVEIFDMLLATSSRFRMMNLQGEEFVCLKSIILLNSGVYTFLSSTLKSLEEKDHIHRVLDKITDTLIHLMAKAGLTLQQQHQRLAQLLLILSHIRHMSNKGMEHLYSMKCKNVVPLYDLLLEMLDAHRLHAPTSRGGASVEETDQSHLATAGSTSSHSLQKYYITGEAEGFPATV
# Sequence of Thyroid hormone receptor beta (Homo sapiens) (P10828 whole entry, looked up): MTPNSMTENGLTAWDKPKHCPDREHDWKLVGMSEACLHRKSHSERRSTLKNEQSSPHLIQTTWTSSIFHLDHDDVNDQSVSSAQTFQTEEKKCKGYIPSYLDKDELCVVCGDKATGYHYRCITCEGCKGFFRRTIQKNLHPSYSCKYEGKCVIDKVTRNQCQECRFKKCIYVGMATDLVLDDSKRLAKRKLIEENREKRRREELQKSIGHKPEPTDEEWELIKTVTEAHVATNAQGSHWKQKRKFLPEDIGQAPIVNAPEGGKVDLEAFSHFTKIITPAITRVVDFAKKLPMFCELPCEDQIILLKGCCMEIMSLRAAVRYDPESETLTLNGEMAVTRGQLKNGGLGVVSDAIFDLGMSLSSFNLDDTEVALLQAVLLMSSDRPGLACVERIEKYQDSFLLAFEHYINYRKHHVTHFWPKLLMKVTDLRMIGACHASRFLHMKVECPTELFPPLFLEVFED
# Sequence of Cytochrome P450 2C19 (Homo sapiens) (P33261 whole entry, looked up): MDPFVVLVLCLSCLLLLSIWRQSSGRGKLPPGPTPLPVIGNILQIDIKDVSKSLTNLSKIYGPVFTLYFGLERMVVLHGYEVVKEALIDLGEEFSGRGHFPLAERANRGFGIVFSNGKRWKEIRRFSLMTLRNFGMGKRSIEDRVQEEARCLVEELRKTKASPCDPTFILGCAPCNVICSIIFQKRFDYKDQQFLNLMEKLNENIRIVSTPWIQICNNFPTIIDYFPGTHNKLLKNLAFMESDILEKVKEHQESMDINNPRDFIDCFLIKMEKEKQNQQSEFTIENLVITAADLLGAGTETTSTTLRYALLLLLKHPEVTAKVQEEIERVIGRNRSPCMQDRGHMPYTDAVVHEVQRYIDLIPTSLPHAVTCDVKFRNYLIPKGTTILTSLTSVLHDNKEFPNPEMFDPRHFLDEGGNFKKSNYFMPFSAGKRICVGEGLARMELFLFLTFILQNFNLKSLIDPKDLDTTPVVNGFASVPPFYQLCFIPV
# Sequence of Alpha-galactosidase (Coffea arabica) (Q42656 whole entry, looked up): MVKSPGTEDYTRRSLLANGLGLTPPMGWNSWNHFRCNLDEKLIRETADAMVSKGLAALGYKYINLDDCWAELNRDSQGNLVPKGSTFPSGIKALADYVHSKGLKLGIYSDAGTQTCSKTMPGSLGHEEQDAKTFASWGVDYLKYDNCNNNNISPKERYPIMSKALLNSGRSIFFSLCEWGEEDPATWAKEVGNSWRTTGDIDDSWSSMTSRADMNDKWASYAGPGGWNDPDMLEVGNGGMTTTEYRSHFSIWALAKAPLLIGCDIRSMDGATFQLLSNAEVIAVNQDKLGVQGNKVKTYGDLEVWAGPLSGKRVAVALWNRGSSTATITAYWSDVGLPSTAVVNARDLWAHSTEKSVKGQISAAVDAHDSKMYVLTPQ
# Sequence of Cytochrome P450 2C9 (Homo sapiens) (P11712 whole entry, looked up): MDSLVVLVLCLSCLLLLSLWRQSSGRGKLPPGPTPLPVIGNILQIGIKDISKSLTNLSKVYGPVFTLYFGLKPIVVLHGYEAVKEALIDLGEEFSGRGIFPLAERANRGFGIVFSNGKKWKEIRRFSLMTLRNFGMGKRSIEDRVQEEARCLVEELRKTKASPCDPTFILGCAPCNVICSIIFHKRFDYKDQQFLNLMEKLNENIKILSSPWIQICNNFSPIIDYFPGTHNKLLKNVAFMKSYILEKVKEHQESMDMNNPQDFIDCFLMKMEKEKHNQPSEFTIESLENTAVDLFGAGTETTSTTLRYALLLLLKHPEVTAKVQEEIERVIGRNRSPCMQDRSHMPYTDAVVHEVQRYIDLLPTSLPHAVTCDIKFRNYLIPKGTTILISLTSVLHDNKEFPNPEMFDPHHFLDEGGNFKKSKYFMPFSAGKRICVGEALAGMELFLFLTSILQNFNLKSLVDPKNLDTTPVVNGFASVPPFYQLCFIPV
# Sequence of Glutathione peroxidase 1 (Homo sapiens) (P07203 whole entry, looked up): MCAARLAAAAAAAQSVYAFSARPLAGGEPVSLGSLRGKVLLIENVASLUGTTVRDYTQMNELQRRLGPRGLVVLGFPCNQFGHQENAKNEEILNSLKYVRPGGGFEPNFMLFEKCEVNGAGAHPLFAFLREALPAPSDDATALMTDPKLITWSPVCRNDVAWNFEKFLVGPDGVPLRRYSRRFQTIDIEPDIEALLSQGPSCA
# Sequence of Peroxisome proliferator-activated receptor gamma (Homo sapiens) (P37231 whole entry, looked up): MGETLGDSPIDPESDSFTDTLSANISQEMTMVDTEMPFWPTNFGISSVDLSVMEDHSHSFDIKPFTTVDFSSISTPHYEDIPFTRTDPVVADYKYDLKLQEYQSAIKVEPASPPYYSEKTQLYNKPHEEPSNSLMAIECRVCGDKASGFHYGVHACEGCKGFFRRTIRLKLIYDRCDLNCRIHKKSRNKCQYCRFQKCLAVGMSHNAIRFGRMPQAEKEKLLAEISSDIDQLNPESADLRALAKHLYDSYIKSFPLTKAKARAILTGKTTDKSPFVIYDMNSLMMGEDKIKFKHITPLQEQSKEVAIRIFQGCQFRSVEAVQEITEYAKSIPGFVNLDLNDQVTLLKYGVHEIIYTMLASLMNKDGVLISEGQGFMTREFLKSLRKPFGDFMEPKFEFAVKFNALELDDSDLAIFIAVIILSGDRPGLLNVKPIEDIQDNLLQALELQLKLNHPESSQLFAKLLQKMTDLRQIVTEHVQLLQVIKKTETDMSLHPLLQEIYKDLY
# Sequence of Glucocorticoid receptor (Homo sapiens) (P04150 whole entry, looked up): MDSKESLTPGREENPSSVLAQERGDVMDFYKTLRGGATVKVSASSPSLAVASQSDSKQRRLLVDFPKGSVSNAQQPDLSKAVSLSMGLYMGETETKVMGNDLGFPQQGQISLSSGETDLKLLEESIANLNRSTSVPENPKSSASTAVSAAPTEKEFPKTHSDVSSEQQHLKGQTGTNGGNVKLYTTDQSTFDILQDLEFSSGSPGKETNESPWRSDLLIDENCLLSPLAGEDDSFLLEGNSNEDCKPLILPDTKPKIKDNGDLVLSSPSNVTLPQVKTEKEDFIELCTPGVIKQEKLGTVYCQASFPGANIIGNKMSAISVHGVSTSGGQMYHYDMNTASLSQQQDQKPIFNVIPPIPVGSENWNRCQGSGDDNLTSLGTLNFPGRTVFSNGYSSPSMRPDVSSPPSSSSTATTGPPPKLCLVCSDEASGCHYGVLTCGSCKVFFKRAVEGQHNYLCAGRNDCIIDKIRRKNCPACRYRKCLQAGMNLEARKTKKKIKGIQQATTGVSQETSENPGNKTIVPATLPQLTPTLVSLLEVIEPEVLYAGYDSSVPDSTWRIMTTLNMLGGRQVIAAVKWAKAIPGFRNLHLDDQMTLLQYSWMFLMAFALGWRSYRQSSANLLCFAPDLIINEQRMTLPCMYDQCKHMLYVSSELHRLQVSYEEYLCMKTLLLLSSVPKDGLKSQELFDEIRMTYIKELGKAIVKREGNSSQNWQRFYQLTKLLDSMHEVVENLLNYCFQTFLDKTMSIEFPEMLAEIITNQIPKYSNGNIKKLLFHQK
structure (smiles),measurement,setting,value
c1ccc(CCNCc2ccccc2)cc1,Potency,[1],inactive
same,Potency,[2],inactive
same,Potency,[3],inactive
same,Potency,[4],inactive
same,Potency,[5],inactive
same,Potency,[6],inactive
O=C(O)CC(O)(CC(=O)O)C(=O)O,Potency,[7],50.1 µM (active)
same,Potency,[8],inactive
same,activation,[9],1.56% (inactive)
same,Potency,[10],inactive
same,activity change % (negative = inhibition),[11],-10.8% (inactive) and 10.6% (inactive)
same,Potency,[12],inactive and 54.5 µM (active)
same,outcome,[13],inactive
same,Potency,[1],inactive
same,Potency,[2],inactive
same,Potency,[3],inactive
same,Potency,[4],inactive
same,"activity change, negative = inhibition",[14],-17.5%
same,Potency,[15],inactive
CN[C@@H]1[C@@H](O[C@H]2O[C@H](CO)[C@@H](N)[C@H](O)[C@H]2O)O[C@H]2C[C@@H](N)[C@H](O[C@H]3[C@H](O)[C@@H](O)[C@H](N)C[C@@H]3N)O[C@@H]2[C@@H]1O,Potency,[1],inactive
same,Potency,[2],inactive
same,Potency,[4],inactive
same,"activity change, negative = inhibition",[14],-26.5%
COc1c(O)cc2c(c1O)[C@H]1O[C@@H](CO)[C@H](O)[C@@H](O)[C@@H]1OC2=O,Potency,[1],inactive
same,Potency,[2],inactive
same,Potency,[3],inactive
same,"activity change, negative = inhibition",[14],-14.9%
CC(CN1c2ccccc2Sc2ccc(S(=O)(=O)N(C)C)cc21)N(C)C (centres undefined),Potency,[1],inactive
same,Potency,[3],inactive
same,Potency,[16],inactive
same,Potency,[17],39.3 µM (active)
O=S(=O)(O)c1ccc2c(N=Nc3ccc(S(=O)(=O)O)c4ccccc34)c(O)c(S(=O)(=O)O)cc2c1,Potency,[1],inactive
same,Potency,[2],inactive
same,Potency,[4],inactive
same,"activity change, negative = inhibition",[14],-21.2%
CCCC(CCC)C(=O)OC1C[C@H]2CC[C@@H](C1)[N+]2(C)C (some centres undefined),Potency,[18],10 µM (active)
same,Potency,[1],inactive
same,Potency,[2],inactive
same,Potency,[3],inactive
same,Potency,[4],inactive
C=C[C@H]1CN2CC[C@H]1C[C@@H]2[C@@H](OC(=O)OCC)c1ccnc2ccc(OC)cc12,Potency,[1],inactive
same,Potency,[2],inactive
same,Potency,[3],inactive
same,Potency,[4],inactive
same,Potency,[6],inactive
CCN1C[C@@]2(COC)C3[C@@H](OC)C4[C@@H]1[C@@]3(C1C[C@]3(O)[C@H](OC(=O)c5ccccc5)C1[C@]4(OC(C)=O)[C@@H](O)[C@@H]3OC)[C@@H](OC)C[C@H]2O (some centres undefined),Potency,[1],inactive
same,Potency,[2],inactive
same,Potency,[3],inactive
same,Potency,[4],inactive
same,Potency,[6],inactive
CC[N+](C)(C)Cc1ccccc1Br,outcome,[19],inactive
same,Potency,[20],inactive
same,Potency,[1],inactive
same,Potency,[2],inactive
same,Potency,[4],inactive
N[C@@H](C(=O)N[C@@H]1C(=O)N2C(C(=O)O)=C(Cl)CC[C@H]12)c1ccccc1,Potency,[1],inactive
same,Potency,[2],inactive
same,Potency,[3],inactive
same,"activity change, negative = inhibition",[14],-20.1%
C[C@H]1CC[C@@H]2[C@@H](C)[C@H]3[C@H](C[C@H]4[C@@H]5CC=C6C[C@@H](O[C@@H]7O[C@H](CO)[C@H](O)[C@H](O[C@@H]8O[C@H](CO)[C@@H](O)[C@H](O)[C@H]8O)[C@H]7O[C@@H]7O[C@@H](C)[C@H](O)[C@@H](O)[C@H]7O)CC[C@]6(C)[C@H]5CC[C@]34C)N2C1,Potency,[1],inactive
same,Potency,[2],inactive
same,Potency,[14],20 µM (active)
CN(C)CCC=C1c2ccccc2C(C)(C)c2ccccc21,Potency,[1],inactive
same,Potency,[3],inactive
same,Potency,[16],inactive
same,Potency,[21],10 µM (active)
same,Potency,[4],inactive
Cc1c(O)c(=O)ccn1C,"activity change, negative = inhibition",[22],39.1% [at 11.4 µM] (inactive)
same,"activity, negative = inhibition",[23],86.4% [at 11.4 µM] (inactive)
same,Potency,[1],inactive
same,Potency,[2],inactive
same,Potency,[3],inactive
same,Potency,[4],inactive
same,"activity change, negative = inhibition",[14],-14.9% [at 114 µM]
